target: Glucose transporter (Leishmania mexicana) (UniProt O61059); assay: ST_JUDE_LEISH: Cytotoxicity at 2uM final concentration against transgenic Leishmania Mexicana promastigotes LmGT2 that are glucose transport deficient and complemented with the L. Mexicana glucose transporter 2. Activity is measured by DNA content using SYBR green in vitro; format: functional

| Structure (SMILES) | inhibition |
| --- | --- |
| N=C(/N=C(/NCCCCCCN/C(=N\C(=N)Nc1ccc(Cl)cc1)N1CCCCC1)N1CCCCC1)Nc1ccc(Cl)cc1 | -0.71% |
| COc1cc2nc(-c3ccc(Br)cc3)cc(N)c2cc1OC | 29.1% |
| CC1(C)NC(N)=NC(=N)N1OCCCOc1cccc2ccccc12 | 45.4% |
| Cc1cc(C(F)(F)F)nn1-c1ccc(NC(=O)c2ccco2)cc1 | -1.05% |
| COc1cc(Nc2ccnc3ccc(C(F)(F)F)cc23)cc(OC)c1OC | 12.6% |
| Oc1cc2ccccc2cc1CNC1CCCCC1 | 1.5% |
| FC(F)(F)c1ccc2[nH]c(-c3ccc(-c4ccc(CNCC5CCCO5)cc4)cc3)nc2c1 (stereo not given) | 1.84% |
| COc1ccccc1C1CCN(C2CCC(NC(=O)/C=C/c3ccc(F)c(F)c3)CC2)CC1 (stereo not given) | -2.36% |
| COc1ccc(CCc2ccc(-c3c(C)[nH]c(C)c(Cl)c3=O)cc2)cc1 | 1.05% |
| COc1ccnc(NCCCNCc2cn(S(=O)(=O)c3ccccc3)c3ccccc23)c1 | 0.11% |
| CCC(=O)Nc1ccc(C(O)CN2CCC3(C=Cc4ccccc4O3)CC2)cc1 (stereo not given) | 1.63% |
| O=[N+]([O-])c1ccc(C(O)CNCCc2ccccc2)cc1OCc1ccccc1 (stereo not given) | 15% |
| COc1ccccc1-c1[nH]c2ccccc2c1CN1CCC(c2c(C)cccc2C)CC1 | 11% |
| Cc1cc2nc(N=C3NC4(c5ccccn5)NC(=Nc5nc6cc(C)c(C)cc6[nH]5)NC4(c4ccccn4)N3)[nH]c2cc1C (stereo not given) | -0.63% |
| CCOc1ccc2c(N/N=C/c3cccc([N+](=O)[O-])c3)cc(C)nc2c1 | 4.14% |
| Cc1ccccc1C1CCN(C2CCC(NC(=O)c3cc(-c4ccccc4)oc3C)CC2)CC1 (stereo not given) | -1.44% |
| Cc1nn(CC(C)C)c2sc(C(=O)Nc3nc(-c4ccccn4)cs3)cc12 | 2.33% |
| O=C(Nc1ccc(C(F)(F)F)cc1)NC1CCN(CCCCCNC(=O)C2CC2c2ccc(Cl)c(Cl)c2)CC1 (stereo not given) | -1.98% |
| Cc1ccc(O)cc1Nc1ccnc2cc(-c3cccc(CNCCS(C)(=O)=O)c3)ccc12 | -3.77% |
| O=[N+]([O-])c1cccc(CNCC2CCN(CC3CCCCC3)CC2)c1 | 2.98% |

| Structure (SMILES) | inhibition |
| --- | --- |
| Cc1nc(-c2ccc(-c3ccc(NC(=O)c4coc5ccc(N6CC(C)NC(C)C6)cc45)cc3)c(C)c2)no1 (stereo not given) | 6.24% |
| CN(C)CCC1CCN(CCS(=O)(=O)c2cccc(Nc3ccc(-c4ccsc4)cn3)c2)CC1 | 1.59% |
| CCOc1ccc(NC(=O)c2ccc(NCCCN3CC(C)CC(C)C3)c([N+](=O)[O-])c2)cc1 (stereo not given) | 1.09% |
| CCN(CC)CCCOC(=O)c1ccc2c(c1)-c1ccc(C(=O)OCCCN(CC)CC)c3cccc-2c13 | 4.24% |
| Nc1ncc(-c2cccc(OCc3ccccc3)c2)cc1-c1nnc2ccc(Cl)nn12 | 2.15% |
| O=S(=O)(c1ccc(Cl)cc1Cl)N1CCCCC(c2ccc(C(F)(F)F)cc2)=N1 | 1.07% |
| Cc1cc(Cl)c(S(=O)(=O)NC(C)(C)C)cc1OCC(=O)NC1CCCCC1 | 0.34% |
| COc1cc(NC(=O)c2ccc(-c3ccc(C(C)=O)cc3)s2)ccc1OCCN1CCCC1 | 1.4% |
| Cc1ccc(C(=O)Nc2cccc(CN3CCCN(Cc4ccc(O)cc4)CC3)c2)s1 | 2.88% |
| O=C1COc2ccc3ccccc3c21 | -0.4% |
| CN1CCN(Cc2cc(NC(=O)c3ccc(-c4ccc(Cl)cc4Cl)cc3)ccc2-c2ccccc2)CC1 | -0.1% |
| O=C(NC1CCN(c2ccnc3cc(Cl)ccc23)C1)c1ccc(C(F)(F)F)cc1 (stereo not given) | 0.57% |
| Cc1cc(N2CCOCC2)nc2ccc(NC(=O)c3ccc(Cl)c([N+](=O)[O-])c3)cc12 | 2.75% |
| CN(C)c1ccc(-c2nnc(Sc3ccc(C#N)c([N+](=O)[O-])c3)n2Cc2ccco2)cc1 | 0.63% |
| Cc1[nH]c(C)c(-c2ccc(-c3ccc(Cl)cc3)cc2)c(=O)c1Cl | 1.13% |
| Cc1cc(=O)[nH]c2cc(Nc3ccnc(Nc4cccc(C(N)=O)c4)n3)ccc12 | 3.24% |
| CCCCCCNC(=O)C1Cc2c([nH]c3ccc(Br)cc23)C2(CCN(Cc3ccccc3)CC2)N1 (stereo not given) | 30.9% |
| CCn1c(Sc2ccc(C#N)c([N+](=O)[O-])c2)nnc1-c1cccc(Cl)c1 | 11.8% |
| Cc1cc(=NN=Cc2ccc(F)cc2)c2cccc(C)c2[nH]1 | 3.02% |
| O=C(/C=C/c1ccc(Cl)c(Cl)c1)NCCCCCN1CCCC(C(=O)Nc2ccc(F)c(Cl)c2)C1 (stereo not given) | 4.87% |
